Compound activity (PubChem BioAssay)
Only some compounds are listed: those with a hit (about 4.2% of all), similar ones and a draw of the others.
VDR inh: blocks the human vitamin D receptor | Potency, µM, for inactives: max response, negative = inhibition, usual class: inhibitors | VDR-SRC2-3 peptide fluorescence polarization, 2 h | hit rate 0.93% among 400,000
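The screen uses fluorescence polarization to detect compounds that interfere with recruitment of the SRC2-3 coactivator peptide to VDR; plates are read after 2 h at room temperature.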
Sfp inh: inhibitors of Bacillus subtilis Sfp phosphopantetheinyl transferase | Q9F4F7 | Biochemical Sfp PPTase activity, qHTS | Potency, µM, without a hit: largest response in the series, negative = inhibition, usual class: inhibitors | hit rate 3.5% among 310,000;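 note: the enzyme is Sfp with the accession as filed and its product quenches rhodamine fluorescence; 0% = enzyme reaction without inhibitor and -100% = no enzyme wells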
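Compounds were incubated with enzyme (final 15 nM) for 15 min at room temperature before substrate addition started the reaction. Fluorescence at 525 nm excitation, 598 nm emission was recorded immediately and after 30 minutes.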
PLK1 PBD block: PLK1 (human) polo-box domain binding inhibition; AID 720504; Plk1 PBD binding of FITC phosphopeptide, fluorescence polarization; P53350; hit rate 2.8% among 360,000; Potency, µM, without a hit: max response, negative = inhibition, most hits filed as inhibitors; note: series mostly up to about 57 µM; nearly all actives have a fitted effect of over 65% in size
Target sequence (P53350 whole entry, looked up, the tested form may be a part): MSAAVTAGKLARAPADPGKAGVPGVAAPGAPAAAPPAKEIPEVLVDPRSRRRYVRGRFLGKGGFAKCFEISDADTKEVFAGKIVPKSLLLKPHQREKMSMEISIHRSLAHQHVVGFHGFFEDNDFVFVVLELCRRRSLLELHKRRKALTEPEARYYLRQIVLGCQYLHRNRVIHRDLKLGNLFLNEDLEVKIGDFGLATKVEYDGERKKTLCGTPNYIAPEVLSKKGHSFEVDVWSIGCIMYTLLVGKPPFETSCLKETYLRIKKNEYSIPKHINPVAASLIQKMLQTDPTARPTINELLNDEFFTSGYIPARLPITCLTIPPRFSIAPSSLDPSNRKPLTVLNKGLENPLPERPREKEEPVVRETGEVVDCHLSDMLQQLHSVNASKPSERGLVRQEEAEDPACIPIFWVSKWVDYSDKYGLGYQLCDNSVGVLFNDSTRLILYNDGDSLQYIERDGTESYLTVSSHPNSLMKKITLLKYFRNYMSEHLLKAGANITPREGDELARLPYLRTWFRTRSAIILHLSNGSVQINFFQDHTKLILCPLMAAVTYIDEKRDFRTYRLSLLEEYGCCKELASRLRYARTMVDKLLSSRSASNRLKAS
12-LOX inh: inhibitors of human 12S-lipoxygenase ALOX12; P18054; purified 12hLO, xylenol orange hydroperoxide absorbance; Potency, µM (top dose mostly 108 µM), for the others: at the highest dose activity change, negative = inhibition, actives largely listed as inhibitors; hit rate 1.1% among 580,000; AID 1671190
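Purified human 12hLO (150 nM final) in 25 mM Hepes, 0.01% Triton X-100, pH 7.0 was preincubated 15 min at room temperature with compound. Then 40 uM arachidonic acid was added, 30 min. Hydroperoxide was read by Fe-XO absorbance ratio 573/405 nm.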
The depositor's hits bear a star; ? = inconclusive; . = not tested or not shown; ! = not confirmed by another sample; [ ] = another dose, or the depositor's remark. Calls come from the whole dose curve; as a rule, active = well fitted curve in the direction sought with a large enough effect; inconclusive = small, poorly fitted or top-dose-only effect, or another doubt; inactive = no such curve, though single readings can be large; an effect the other way counts as inactive or inconclusive. Unless noted, % is set by controls: 0 for no effect and ±100 for the full control effect; potency is the fitted concentration of half-maximal effect.

SMILES | VDR inh | Sfp inh | PLK1 PBD block | 12-LOX inh
CC(C)(C)c1cc[n+](-c2[nH]c(=O)sc2/C=N/NC([S-])=Nc2ccccc2)cc1 | ? | 35µM* | ? | ?
CCOc1ccc(C(=O)N2CCC3(CC2)NC(=O)N(Cc2ccc(F)cc2)C3=O)cc1 | . | . | . | -6%
COc1cccc(CC(=O)N2CCCC(c3noc(COc4ccccc4)n3)C2)c1 (stereo not given) | . | . | . | 44%
Nc1ccc(-c2cc(C(=O)O)c3ccccc3n2)cc1 | . | . | . | 18µM*
NC(=O)CSc1ncc2c(n1)-c1ccccc1N(Cc1cccc(F)c1)S2(=O)=O | 2% | . | . | -27%
O=C(CCc1ccsc1)N(Cc1ccncc1)C1CC1 | . | . | . | 6%
COc1ccc(NS(=O)(=O)c2ccc3oc4ccccc4c3c2)cn1 | 1% | 56µM* | -6% | -16%
O=C(OCCc1ccccc1)c1cc(O)c(O)c(O)c1 | -14% | . | 7% | 2.8µM*
CCOc1ccc(OCC(=O)NCCS(=O)(=O)N2CCN(c3ccc(F)cc3)CC2)cc1 | 2% | 4% | -2% | 14%
Cc1ccc(C(=O)NCC(=O)OCC(=O)/C=C2\N(C)c3ccccc3C2(C)C)cc1C | ? | -5% | 30µM* | -1%
Cc1cc(Sc2nc(N)ncc2[N+](=O)[O-])ncn1 | -18% | 22µM* | ? | -16%
Cc1ccc(C)c(SCC(=O)OCC(=O)Nc2ncc(C(F)(F)F)cc2Cl)c1 | -3% | -9% | ? | ?
CC(=O)Nc1ccc(NC(=O)C(c2ccccc2)c2ccccc2)cc1 | 15% | 16% | 4% | 2%
Cc1ncc(CO)c(/C=N/NC(=O)c2ccc(O)cc2)c1O | -10% | -4% | -3% | -13%
C#CCOc1ccccc1CNC1CCN(Cc2ccccc2)CC1 | -6% | 79µM* | -15% | ?
O=C(O)CCc1ccc(Cl)cc1Cl | . | . | . | -41%
CC(C)NC(=S)NC(=O)c1ccc(-c2ccccc2)cc1 | -30% | -20% | -2% | 16µM*
CCCc1nn2c(=O)c(C(c3ccc(C)cc3)c3c(O)nc4sc(CCC)nn4c3=O)c(O)nc2s1 | 1% | 9% | -19% | ?
CC(=O)Nc1cccc(C(C)NCc2csc(C)n2)c1 (stereo not given) | . | . | . | 2µM*
COCCN1Cc2ccc(NCc3ccccc3)nc2C(C)(C(=O)NCc2ccccc2)C1 (stereo not given) | . | . | . | -40%
S=C(NCCNC(=S)Nc1ccccc1)Nc1ccccc1 | 2% | 16% | 10% | ?
COc1cc(CNCc2ccncc2)cc(Br)c1OCc1ccccc1F | -5% | -4% | -6% | -34%
O=C1C2=C(c3ccccc31)[N+](=O)[C@@H]1CCCC[C@@H]1N2[O-] | -8% | 56µM* | ? | ?
O=C(CCc1ccccc1)NNc1cc(N2CCCCC2)nc(N2CCCCC2)n1 | 10% | 3% | -10% | 8%
CC1CC(C)CN(CCOCCSc2ccc(Cl)cc2)C1 (stereo not given) | 10% | 56µM* | 3% | ?
SMILES | VDR inh | Sfp inh | PLK1 PBD block | 12-LOX inh
CCN(CC)S(=O)(=O)c1ccc2oc(C(=O)O)c(C)c2c1 | 5% | 19% | -6% | 0%
COC(=O)c1ccc(CSc2cc(C)c3cc(C)cc(C)c3n2)o1 | -15% | 14µM* | -13% | 0%
c1ccc(OCCOCCN2CCOCC2)cc1 | 5% | 11% | -4% | 20%
O=C(Nc1ccccc1SC(=O)c1ccccc1)c1ccccc1 | . | . | 4.2µM* | 5.6µM*
COCCn1c(SCC(=O)N2CCCCCC2)nnc1-c1ccco1 | 8% | 14% | -15% | 20%
CCn1cc(CNC(=O)c2cc(-c3ccc(C)c(C)c3)nc3ccccc23)c(C)n1 | -13% | . | . | -8%
COc1ccc(-c2csc(NCCc3nc4cc(Cl)c(N5CCCCC5)cc4n3CCOCCO)n2)cc1 | -7% | . | 2% | 6%
CCOC(=O)Cn1cc(C(=O)C(C)(C)C)c2ccccc21 | 8% | 11% | -3% | -3%
CCOC(=O)c1ccc(NC2=CC(c3ccc(Br)cc3)N(c3ccc(C(=O)OCC)cc3)C2=O)cc1 (stereo not given) | -6% | . | . | 0%
CC(=O)Nc1ccc(NC(=O)c2ccc(COc3ccccc3)cc2)cc1 | -24% | 18% | -15% | -24%
Cc1ccc(C(=O)N/N=C2\SCC(=O)N2c2cc(C)ccc2C)cc1 | 1% | 71µM* | 3% | 12%
CC(=O)Nc1ccc(SCCCC(=O)c2ccccc2)cc1 | -19% | 7% | 13µM* | -57%
CCOC(=O)c1nc(S(C)(=O)=O)ncc1Cl | 56µM* | -13% | 21µM* | -11%
O=C(Nc1ccc2c(c1)CCCN2C(=O)c1cccs1)c1ccccc1 | -24% | -17% | 21µM* | 19%
CCOC(=O)c1cc(-c2cccnc2)nn1-c1ccccc1C | ? | -6% | 27µM* | -7%
OCCn1nc2c3ccccc3nc-2n(-c2ccccc2)c1=S | -17% | 50µM* | ? | ?
CC1CCc2nc3ccc(S(=O)(=O)N4CCC(C(=O)O)CC4)cc3c(C(=O)O)c2C1 (stereo not given) | 2% | 8% | 3% | 9%
O=S(=O)(NC[C@H]1Cn2c(-c3ccc(F)cc3)cnc2CO1)c1ccc(Cl)cc1 | . | . | . | 50µM*
CCc1ccc(C(=O)N2CCC(N3C(=O)CCC3C(=O)NC(C)C)CC2)cc1 (stereo not given) | . | . | . | 38%
O=C(NCCc1ccccc1)C1CCCN1C(=O)Nc1ccc(F)cc1 (stereo not given) | -32% | ? | 19µM* | ?
COc1ccc2ccccc2c1C1CC(=O)N2CN(Cc3ccco3)CSC2=C1C#N (stereo not given) | ? | 5.6µM* | 19µM* | ?
CCOc1ccc(S(=O)(=O)NCCN2CCOCC2)c2ccccc12 | 22% | 79µM* | -11% | 4%
CC(=O)Nc1sc2c(c1C(c1ccccn1)N1CCCC1)CCCC2 (stereo not given) | -17% | 45µM* | -19% | 7%
COC(=O)C1=C(C)N(Cc2ccc(Br)cc2)C(=S)NC1c1ccc(F)cc1 (stereo not given) | . | . | . | 40µM*
O=C(CCS(=O)(=O)c1ccc2c(c1)NC(=O)CS2)NCCc1ccc(Cl)cc1 | ? | 12% | 17µM* | -7%
COc1cc(C2Nc3c(F)cccc3C3C=CCC32)cc(Br)c1OC (stereo not given) | 3% | 40µM* | -10% | 2%
Cc1ccc(-c2nn(C)c(=O)c3ccccc23)cc1CNC(=O)CSc1nc2ccccc2o1 | -3% | 2% | 27µM*! | -26%
CCOc1ccc(CC(=O)NCc2nnc3ccc(-c4ccc(C)cc4)nn23)cc1 | . | . | . | 20%
